# The list is not random: actives were taken first. Their share in the collection is about 14%.
# USP30 inh = inhibitors of human USP30 deubiquitinase; Ubiquitin carboxyl-terminal hydrolase 30 (Homo sapiens), Q70CQ3; purified USP30, Ub-rhodamine cleavage fluorescence; inhibition, % at 25 µM; actives 5.3% (n = 47,000)
# USP8 block = inhibitors of human USP8 deubiquitinase; Ubiquitin carboxyl-terminal hydrolase 8 (Homo sapiens), P40818; purified USP8, Ub-rhodamine cleavage fluorescence, 30 min; inhibition, % at 20 µM; actives 4.2% (n = 47,000); AID 1645853, 2021
# USP28 block = inhibitors of human USP28 deubiquitinase; Ubiquitin carboxyl-terminal hydrolase 28 (Homo sapiens), Q96RU2; purified USP28, Ub-rhodamine cleavage fluorescence, 30 min; inhibition, % at 25 µM; actives 3% (n = 47,000)
# USP10 inh = inhibitors of human USP10 deubiquitinase. AID 1645856, 2021. actives 1.1% (n = 47,000). Ubiquitin carboxyl-terminal hydrolase 10 (Homo sapiens), Q14694. inhibition, % at 20 µM. purified USP10, Ub-rhodamine fluorescence, 60 min
# USP17 block = inhibitors of human USP17 deubiquitinase. Ubiquitin carboxyl-terminal hydrolase 17-like protein 5 (Homo sapiens), A8MUK1. purified USP17, Ub-rhodamine cleavage fluorescence, 3 h. inhibition, % at 50 µM. actives 6.5% (n = 47,000). AID 1645855, 2021
# * = called active by the depositor; i = inactive; . = not tested or not shown. Cut-off read from the data, not from the text of the source: active = inhibition above about 30%; inactive = the rest.
SMILES,USP30 inh,USP8 block,USP28 block,USP10 inh,USP17 block
COc1ccc(-c2cc(C(C)=O)c(C)n2CCC(=O)NC2CCCCCC2)cc1,-10,-9,-4,-1,-7
Cc1ccc(-c2nc(NC(=O)COc3ccc(Cl)cc3)no2)cc1,-2,93*,89*,65*,93*
O=C(c1cnc2sccn2c1=O)N1CCN(c2ccccc2F)CC1,-3,-2,-4,1,0
O=C(c1ccc2ncccc2c1)N1CCOC(c2cccc(Cc3cccc(Cl)c3)n2)C1 (configuration not stated),-23,-14,15,-9,-4
O=C(c1nc(-c2cnccn2)no1)N1CCCCCC1,23,-36,4,2,2
Cc1cccc(Nc2nc(N3CCCCC3)nc(N3CCCCC3)n2)c1,30*,18,7,5,0
COc1cccc(F)c1-c1nc(C)c(C(=O)NCc2ccccc2)s1,3,-39,4,-2,0
CCNC(=O)C1(Cc2cc(-c3ccc(C)cc3)no2)CCCN(C(=O)c2ccccc2)C1 (configuration not stated),15,-11,-6,0,-3
O=C1CC(C(=O)Nc2ccc3c(c2)OCO3)n2nc(SCc3ccccc3)nc2N1 (configuration not stated),28,15,11,33*,10
COc1ccc(-n2nnnc2CN2CCN(S(=O)(=O)c3ccc(Cl)cc3)CC2)cc1,47*,16,16,10,40*
COc1ccc(C(=O)CSc2nnc3n(Cc4ccc(C)cc4)c(=O)c4ccccc4n23)cc1OC,45*,5,16,4,25
COc1ccc(-c2noc(NCCc3ccccc3)n2)cc1,24,21,15,5,37*
CCOC(=O)CSc1nnc(-c2cnn(-c3ccccc3)c2N)o1,21,10,15,1,58*
CCN1C(=O)c2cc(NC(=O)c3ccc(F)cc3)ccc2Oc2ccccc21,23,19,45*,8,14
CSc1cccc(C(=O)Nc2ccc(-c3nc4ccccc4[nH]3)cc2)c1,32*,15,20,13,63*
CCCCCCCCCC(CCCCCCCCCC(=O)O)O[C@H]1O[C@@H](COC(C)=O)[C@H](O)[C@@H](OC(=O)CC(=O)O)[C@H]1O (some centres not stated),47*,7,35*,41*,33*
O=[N+]([O-])c1cn(Cc2nc(-c3ccccc3Cl)no2)cn1,-12,-95,21,-7,18
CCOc1ccc(-c2noc(-c3cccn4c(=O)c5ccccc5nc34)n2)cc1OC,i,-27,-131,-4,-181
Cn1ccnc1C(NC(=O)C1CC1)c1ccccc1 (configuration not stated),14,13,4,-1,13
O=C(Nc1noc(-c2ccccc2)n1)c1ccc(Br)cc1,25,38*,7,18,21
O=C(COc1ncnc2sc3c(c12)CCCC3)Nc1ccc2c(c1)OCO2,-103,30,-21,31*,11
O=C(c1cc(-c2ccncc2)n[nH]1)N1CCN(c2ccc(F)cc2)CC1,-8,-15,1,2,-5
CCCC1(c2ccccc2)NC(=O)N(Cc2ncc(-c3ccc(Cl)cc3)o2)C1=O (configuration not stated),24,15,26,11,15
O=C(Cc1cccs1)Nc1nnc(SCc2ccc([N+](=O)[O-])cc2)s1,-176,0,10,24,-4
CNC(=O)[C@@H]1C[C@@H]2CN(C(=O)Nc3cccc(F)c3)CCN2[C@@]12C(=O)Nc1ccccc12,4,3,3,0,5
SMILES,USP30 inh,USP8 block,USP28 block,USP10 inh,USP17 block
O=S(=O)(Oc1cccnc1)c1cccc2nonc12,18,-79,0,0,-4
O=C(NCc1cccc(F)c1)NC1CCN(c2ccccc2)C1=O (configuration not stated),20,14,10,3,44*
CCN(CC)C(=O)[C@@]1(c2ccccc2)C[C@H]1COc1ccc(C)cc1,29,20,25,5,30*
COc1ccc(-n2c(SCC(=O)c3ccccc3)nnc2-c2cccnc2)cc1,-42,4,9,-4,-1
Cc1cccc(NC(=O)Cn2c(C)ncc(C(=O)NC3CC3)c2=O)c1,14,0,11,2,12
CC(NC(=O)c1ccccc1)c1nc(-c2cccc(-c3ccnn3C)c2)no1 (configuration not stated),-24,-5,-2,0,.
O=C(COc1ccc(F)cc1)Nc1noc(-c2ccccc2)n1,74*,24,44*,2,63*
O=C(c1noc2c1CCCC2)N1CCCC(c2ccc3cn[nH]c3n2)C1 (configuration not stated),10,0,5,5,-1
O=C(O)c1ccc(CN2CCCn3c(nc4ccccc43)C2)cc1,-11,-11,-6,-1,-7
CCc1ccc(-c2cn3ccn(-c4ccccc4OC)c(=O)c3n2)cc1,-10,13,-7,1,2
O=C(Nc1nc2c(Cl)c(Cl)ccc2s1)c1ccncc1,-14,21,11,-2,8
CCCCc1nc2sc3c(SCC(N)=O)ncnc3c2c2c1CCC2,23,-1,36*,2,18
COc1c(O)c2c(=O)cc(OC)c3c4c(OC)cc(=O)c5c(O)c(OC)c(CC(C)O)c(c(c1CC(C)O)c23)c54 (configuration not stated),i,-301,-214,-2,-181
O=C(NC1CCCCC1)C(c1ccc(Cl)cc1)N(C(=O)c1cnccn1)c1ccc2c(c1)OCO2 (configuration not stated),-2,21,0,-3,43*
CCc1ccccc1NC(=O)Cn1c(C)nc2c(c1=O)CCN(Cc1ccccc1)C2,-54,52*,-16,-1,19
CN1C(=O)C(C)(C)COc2ccc(NS(=O)(=O)c3cc(F)ccc3F)cc21,-41,44*,-8,4,1
O=C(/C=C/c1cccc(F)c1)N1CCc2ccccc21,29,42*,8,9,20
O=C(Cn1c(=O)n(-c2ccccc2)c(=O)c2oc3ccccc3c21)N1CCOCC1,3,16,4,-3,8
COc1ccc(CN(C(=O)c2cc(-c3ccccc3)on2)C2CCS(=O)(=O)C2)cc1 (configuration not stated),10,11,3,8,18
Cc1ccc(NC(=O)Cn2cccc2-c2nnc(C3CC3)o2)c(C)c1,34*,0,-13,0,1
Cc1cccc(NC(=O)Nc2ccc(C)n(CC(=O)Nc3ccccc3)c2=O)c1,41*,21,40*,13,61*
Cn1c(=O)c2c(nc(SCc3nnc(-c4ccccc4)o3)n2Cc2ccc(F)cc2)n(C)c1=O,63*,-37,33*,1,59*
COc1cc(OC)cc(N2C(=O)N(CC(=O)c3ccc(Br)cc3)c3ccccc3S2(=O)=O)c1,23,33*,11,81*,30*

# Assay outcomes as filed in PubChem BioAssay.
